We go through 37 targets from the supplement of paper PMC11006884.

The full data set covers some 6,500 targets. This sample favours those with a hit. About 2% of all pairs of compound and target were hits. Unmarked numbers belong to inactive results.

UniProt P38117, sequence (P38117 whole entry, looked up): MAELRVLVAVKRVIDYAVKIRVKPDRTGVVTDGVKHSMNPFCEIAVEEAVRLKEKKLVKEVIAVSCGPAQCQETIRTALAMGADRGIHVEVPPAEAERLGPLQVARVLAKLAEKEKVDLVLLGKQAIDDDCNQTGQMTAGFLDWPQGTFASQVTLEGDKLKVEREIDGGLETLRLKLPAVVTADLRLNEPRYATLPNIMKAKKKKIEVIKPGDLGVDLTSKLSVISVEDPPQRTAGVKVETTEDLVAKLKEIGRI
UniProt P07737, sequence (P07737 whole entry, looked up): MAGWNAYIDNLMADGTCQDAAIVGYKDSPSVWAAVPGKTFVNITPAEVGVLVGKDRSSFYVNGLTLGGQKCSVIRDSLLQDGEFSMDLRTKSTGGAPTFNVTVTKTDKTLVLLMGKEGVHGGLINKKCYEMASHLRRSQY
UniProt P22830, sequence (P22830 whole entry, looked up): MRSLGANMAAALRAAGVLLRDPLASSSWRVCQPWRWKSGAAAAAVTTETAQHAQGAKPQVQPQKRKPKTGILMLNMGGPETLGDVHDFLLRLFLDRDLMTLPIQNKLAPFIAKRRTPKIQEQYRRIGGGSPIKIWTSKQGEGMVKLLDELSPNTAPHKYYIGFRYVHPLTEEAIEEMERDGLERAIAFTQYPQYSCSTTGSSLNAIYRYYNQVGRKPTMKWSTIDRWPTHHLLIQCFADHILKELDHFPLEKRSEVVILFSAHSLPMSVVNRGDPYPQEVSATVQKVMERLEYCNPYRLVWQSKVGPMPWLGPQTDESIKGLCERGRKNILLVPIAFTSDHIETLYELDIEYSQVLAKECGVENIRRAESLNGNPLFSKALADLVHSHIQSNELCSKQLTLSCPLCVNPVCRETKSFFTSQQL
UniProt P50991, sequence (P50991 whole entry, looked up): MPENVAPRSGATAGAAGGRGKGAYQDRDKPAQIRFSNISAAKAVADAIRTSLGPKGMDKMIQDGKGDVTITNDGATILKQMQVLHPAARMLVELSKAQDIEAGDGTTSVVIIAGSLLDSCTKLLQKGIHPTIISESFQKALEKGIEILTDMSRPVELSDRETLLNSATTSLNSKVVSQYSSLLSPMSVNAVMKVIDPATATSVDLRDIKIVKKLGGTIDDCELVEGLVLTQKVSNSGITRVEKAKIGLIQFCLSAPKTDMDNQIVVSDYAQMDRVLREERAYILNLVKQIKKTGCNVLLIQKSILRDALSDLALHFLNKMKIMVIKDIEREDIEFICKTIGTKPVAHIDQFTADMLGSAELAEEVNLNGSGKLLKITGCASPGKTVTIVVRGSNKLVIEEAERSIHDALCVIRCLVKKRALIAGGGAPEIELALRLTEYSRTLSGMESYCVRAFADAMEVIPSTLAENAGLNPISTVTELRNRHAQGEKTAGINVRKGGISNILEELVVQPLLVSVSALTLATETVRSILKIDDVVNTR
UniProt P49327, sequence (P49327 whole entry, looked up): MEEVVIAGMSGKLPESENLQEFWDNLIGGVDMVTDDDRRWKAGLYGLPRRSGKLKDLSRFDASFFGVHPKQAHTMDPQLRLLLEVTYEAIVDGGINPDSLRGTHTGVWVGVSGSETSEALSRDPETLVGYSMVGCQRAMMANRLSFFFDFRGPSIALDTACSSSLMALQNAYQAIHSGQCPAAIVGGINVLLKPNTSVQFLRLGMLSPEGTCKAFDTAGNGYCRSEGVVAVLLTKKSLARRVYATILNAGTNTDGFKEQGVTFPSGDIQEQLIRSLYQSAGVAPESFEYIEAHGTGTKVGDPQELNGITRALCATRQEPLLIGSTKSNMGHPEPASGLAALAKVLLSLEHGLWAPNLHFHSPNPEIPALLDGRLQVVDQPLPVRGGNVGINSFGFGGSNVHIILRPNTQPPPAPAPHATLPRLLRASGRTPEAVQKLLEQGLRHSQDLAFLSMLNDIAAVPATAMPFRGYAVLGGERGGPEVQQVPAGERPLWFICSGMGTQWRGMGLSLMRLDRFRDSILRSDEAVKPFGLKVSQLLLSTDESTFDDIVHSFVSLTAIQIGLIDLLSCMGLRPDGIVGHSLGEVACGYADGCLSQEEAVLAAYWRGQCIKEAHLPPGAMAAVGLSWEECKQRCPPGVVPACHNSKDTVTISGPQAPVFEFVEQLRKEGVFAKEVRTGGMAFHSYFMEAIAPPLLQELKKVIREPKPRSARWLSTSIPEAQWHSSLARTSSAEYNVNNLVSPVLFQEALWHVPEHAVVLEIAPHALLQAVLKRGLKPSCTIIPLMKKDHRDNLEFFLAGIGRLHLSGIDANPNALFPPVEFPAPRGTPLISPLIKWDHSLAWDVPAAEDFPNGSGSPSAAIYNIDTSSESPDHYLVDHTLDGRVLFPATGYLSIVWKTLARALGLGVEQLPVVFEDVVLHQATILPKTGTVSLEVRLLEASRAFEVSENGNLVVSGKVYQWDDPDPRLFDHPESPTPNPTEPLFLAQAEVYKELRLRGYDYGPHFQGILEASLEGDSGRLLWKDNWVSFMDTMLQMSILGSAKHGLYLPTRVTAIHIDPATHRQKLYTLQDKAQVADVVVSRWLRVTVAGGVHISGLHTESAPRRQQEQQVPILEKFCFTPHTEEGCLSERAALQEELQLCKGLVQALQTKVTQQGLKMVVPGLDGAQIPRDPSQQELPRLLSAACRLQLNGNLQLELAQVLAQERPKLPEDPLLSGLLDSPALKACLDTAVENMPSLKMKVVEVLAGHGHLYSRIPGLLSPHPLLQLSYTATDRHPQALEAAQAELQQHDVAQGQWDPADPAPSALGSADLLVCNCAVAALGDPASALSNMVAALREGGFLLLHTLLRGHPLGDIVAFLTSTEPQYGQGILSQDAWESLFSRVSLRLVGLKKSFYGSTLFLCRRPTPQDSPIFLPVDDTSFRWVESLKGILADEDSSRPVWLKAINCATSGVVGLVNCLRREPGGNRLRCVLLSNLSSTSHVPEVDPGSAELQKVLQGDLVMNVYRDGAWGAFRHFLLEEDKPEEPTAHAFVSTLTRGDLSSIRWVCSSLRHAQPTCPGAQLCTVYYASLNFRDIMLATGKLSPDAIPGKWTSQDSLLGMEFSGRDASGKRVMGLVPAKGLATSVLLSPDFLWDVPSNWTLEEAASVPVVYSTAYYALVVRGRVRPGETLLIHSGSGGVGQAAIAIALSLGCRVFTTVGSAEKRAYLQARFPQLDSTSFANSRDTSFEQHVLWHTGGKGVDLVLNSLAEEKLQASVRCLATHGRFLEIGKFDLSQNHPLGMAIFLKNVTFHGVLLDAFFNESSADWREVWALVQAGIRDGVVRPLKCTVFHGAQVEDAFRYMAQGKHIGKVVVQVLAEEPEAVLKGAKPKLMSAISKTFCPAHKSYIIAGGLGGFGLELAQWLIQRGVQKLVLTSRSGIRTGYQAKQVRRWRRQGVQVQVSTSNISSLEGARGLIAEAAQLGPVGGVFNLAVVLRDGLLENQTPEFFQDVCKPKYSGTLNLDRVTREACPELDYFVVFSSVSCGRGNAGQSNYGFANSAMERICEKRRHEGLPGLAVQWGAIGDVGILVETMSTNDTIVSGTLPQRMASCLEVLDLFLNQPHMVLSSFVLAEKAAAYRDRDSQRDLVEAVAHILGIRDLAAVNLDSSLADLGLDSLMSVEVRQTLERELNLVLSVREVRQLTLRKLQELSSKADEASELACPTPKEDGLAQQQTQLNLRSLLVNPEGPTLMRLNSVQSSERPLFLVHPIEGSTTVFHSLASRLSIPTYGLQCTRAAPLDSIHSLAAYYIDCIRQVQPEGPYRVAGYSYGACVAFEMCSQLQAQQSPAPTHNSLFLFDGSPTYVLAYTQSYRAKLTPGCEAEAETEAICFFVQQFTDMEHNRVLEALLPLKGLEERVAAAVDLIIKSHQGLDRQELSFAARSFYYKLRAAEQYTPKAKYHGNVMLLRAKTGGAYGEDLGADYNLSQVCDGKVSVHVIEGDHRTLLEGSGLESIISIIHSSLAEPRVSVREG
UniProt P30153, sequence (P30153 whole entry, looked up): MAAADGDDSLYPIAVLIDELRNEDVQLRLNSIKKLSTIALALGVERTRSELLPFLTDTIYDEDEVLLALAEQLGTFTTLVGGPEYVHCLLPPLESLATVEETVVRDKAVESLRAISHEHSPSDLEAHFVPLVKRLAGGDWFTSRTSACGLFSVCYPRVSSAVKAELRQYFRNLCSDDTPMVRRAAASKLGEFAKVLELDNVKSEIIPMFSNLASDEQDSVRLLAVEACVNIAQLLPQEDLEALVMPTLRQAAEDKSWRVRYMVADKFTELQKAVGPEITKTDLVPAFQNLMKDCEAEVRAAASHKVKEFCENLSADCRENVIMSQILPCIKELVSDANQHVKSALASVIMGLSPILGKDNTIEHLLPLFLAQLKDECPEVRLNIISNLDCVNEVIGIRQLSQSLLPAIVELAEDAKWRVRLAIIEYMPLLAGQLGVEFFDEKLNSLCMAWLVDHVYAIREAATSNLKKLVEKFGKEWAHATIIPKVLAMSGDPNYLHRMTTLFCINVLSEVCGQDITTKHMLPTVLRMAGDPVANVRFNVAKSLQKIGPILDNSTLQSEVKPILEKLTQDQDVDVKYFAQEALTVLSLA
UniProt P45973, sequence (P45973 whole entry, looked up): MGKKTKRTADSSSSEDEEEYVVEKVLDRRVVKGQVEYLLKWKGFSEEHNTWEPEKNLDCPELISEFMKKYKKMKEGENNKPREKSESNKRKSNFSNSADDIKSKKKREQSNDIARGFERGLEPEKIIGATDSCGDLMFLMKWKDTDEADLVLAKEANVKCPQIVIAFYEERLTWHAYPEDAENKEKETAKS
UniProt P31153, sequence (P31153 whole entry, looked up): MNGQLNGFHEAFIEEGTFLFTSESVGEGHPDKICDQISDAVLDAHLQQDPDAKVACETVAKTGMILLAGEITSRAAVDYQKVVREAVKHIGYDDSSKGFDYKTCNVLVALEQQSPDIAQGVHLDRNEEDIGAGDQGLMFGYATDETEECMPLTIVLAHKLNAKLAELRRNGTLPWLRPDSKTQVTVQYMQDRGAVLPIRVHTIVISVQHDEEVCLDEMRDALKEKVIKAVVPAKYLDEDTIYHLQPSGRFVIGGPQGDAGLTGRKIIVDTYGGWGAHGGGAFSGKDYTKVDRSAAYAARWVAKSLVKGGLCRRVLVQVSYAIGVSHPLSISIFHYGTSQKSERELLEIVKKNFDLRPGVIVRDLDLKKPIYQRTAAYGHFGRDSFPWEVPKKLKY

Compound in this experiment: COC(=O)C#Cc1ccccc1 [methyl 3-phenylpropiolate]
Description: log2 ratio of iodoacetamide-alkyne labeling of the cysteine site, DMSO over compound (competition); higher = stronger covalent engagement of the cysteine by the compound, active = 1 or more. The settings on record: 500 µM; treatment time 1 h; system: HEK293T cell lysate. The procedure, abridged:
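After 1 h at ambient temperature with vehicle or electrophile (500 µM), HEK293T lysate (2 mg/mL) was labelled for 1 h with iodoacetamide alkyne and clicked to sCIP-TMT reagents. Pooled samples were trypsin-digested overnight at 37 °C, streptavidin-enriched, acid-eluted and analysed by Orbitrap Eclipse LC-MS/MS with FAIMS, then quantified in FragPipe over three replicates with duplicate channels. A cysteine's log2 competition ratio is its mean control-channel over mean compound-channel reporter intensity. Cysteines quantified in only one replicate were not included.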
For the target RANBP2 C82 (UniProt P49792), the “log2 ratio of iodoacetamide-alkyne labeling” value (from here on “log2 ratio”) is 0.564.

In the case of FASN C1992 (UniProt P49327), the “log2 ratio” value was 0.0894.

Regarding LATS1 C885 (UniProt O95835), the “log2 ratio” value is 0.423.

In the case of RPL17 C144 (UniProt P18621), the “log2 ratio” value is 0.131.

As for ENO1 C357 (UniProt P06733), the “log2 ratio” value is -0.0848.

Turning to SHMT1 C96 (UniProt P34896), the “log2 ratio” value was 0.0443.

Turning to DSP C3 (UniProt P15924), the “log2 ratio” value was 1.14 (active).

Take MDH2 C128 (UniProt P40926): the “log2 ratio” value is -0.335.

Turning to RPL10 C195 (UniProt P27635), the “log2 ratio” value is 0.694.

Turning to DNAJB1 C267 (UniProt P25685), the “log2 ratio” value is 0.268.

With SMC2 C585 (UniProt O95347), the “log2 ratio” value is 0.258.

Turning to CBX5 C133 (UniProt P45973), the “log2 ratio” value was 0.17.

Turning to MKI67 C2206 (UniProt P46013), the “log2 ratio” value is 0.603.

For FDFT1 C6 (UniProt P37268), the “log2 ratio” value was 0.233.

As for DSP C174 (UniProt P15924), the “log2 ratio” value is 1.06 (active).

On to ETFB C42 (UniProt P38117), for which the “log2 ratio” value is 0.207.

Regarding ATP1A1 C428 (UniProt P05023), the “log2 ratio” value is 0.234.

FLNA C1018 (UniProt P21333): the “log2 ratio” value is 0.0782.

Regarding CCT4 C337 (UniProt P50991), the “log2 ratio” value is 0.0635.

As to VDAC2 C13 (UniProt P45880), the “log2 ratio” value is 1.11 (active).

As to IDH3A C359 (UniProt P50213), the “log2 ratio” value is 1.05 (active).

Regarding UniProt P26639_C343, the “log2 ratio” value was 0.143.

Turning to FECH C395 (UniProt P22830), the “log2 ratio” value was 0.372.

Consider PFN1 C17 (UniProt P07737), for which the “log2 ratio” value was -0.417.

As for HNRNPH1 C267 (UniProt P31943), the “log2 ratio” value is 0.211.

PARP1 C429 (UniProt P09874): the “log2 ratio” value is 0.192.

EEF2 C651 (UniProt P13639): the “log2 ratio” value is 0.0919.

As to FLNA C1453 (UniProt P21333), the “log2 ratio” value was 0.357.

For the target U2AF1L5 C67 (UniProt P0DN76), the “log2 ratio” value was 0.366.

On to PRKCSH C500 (UniProt P14314), for which the “log2 ratio” value was 0.513.

As for PLS3 C33 (UniProt P13797), the “log2 ratio” value is 1.04 (active).

On to TAGLN2 C38 (UniProt P37802), for which the “log2 ratio” value was -0.0194.

Turning to UniProt P49591_C438, the “log2 ratio” value was 0.0645.

Take TCP1 C218 (UniProt P17987): the “log2 ratio” value is 0.0267.

In the case of PPP2R1A C294 (UniProt P30153), the “log2 ratio” value was 0.323.

As to EEF2 C567 (UniProt P13639), the “log2 ratio” value is 0.0358.

On to MAT2A C104 (UniProt P31153), for which the “log2 ratio” value is 0.274.
